Assay results reported in PubChem BioAssay (NCATS).
Several values for one entry are separate records, joined by “and”; a condition that tells them apart may be missing. Equal entries are not always repeated. Records with an inconclusive call do not appear. Activity calls are given as the source filed them. Unless noted, calls follow the shape of the dose curve; as a rule, active = well fitted curve in the direction sought with a large enough effect; inconclusive = small, poorly fitted or top-dose-only effect, or another doubt; inactive = no such curve, though single readings can be large; an effect the other way counts as inactive or inconclusive.

Assays:
[1] = qHTS assay for small molecule agonists of the antioxidant response element (ARE) signaling pathway (AID 651741; active = well fitted activation curve with a large enough effect in the signal ratio; the % refers to the signal ratio; also: potency is read from the fitted curve at half-maximal effect; as to activation: % of control where 0% means no effect)
Summary of the method: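 Compounds in DMSO are pinned onto HepG2 ARE-bla cells (2,000/well) that were preincubated 5 h; plates stay 16 h at 37 C, then beta-lactamase activity is detected with LiveBLAzer B/G substrate by fluorescence.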

[2] = qHTS assay for small molecule activators of the p53 signaling pathway (AID 651743; active = well fitted activation curve with a large enough effect in the signal ratio, not every such curve was filed as active; the % refers to the signal ratio; also: potency is read from the fitted curve at half-maximal effect; as to activation: series mostly up to about 92 µM; % of control where 0% means no effect); details: HCT-116 p53RE-bla, beta-lactamase FRET ratio, 16 h; activation: active compounds read high
Summary of the method: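 Cell-based beta-lactamase reporter (p53 response elements, HCT-116 background). After a 5-hour preincubation, cells received compound for 16 hours at 37 C; substrate development ran 2 hours at room temperature.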

[3] = qHTS assay for small molecule activators of the nuclear factor-kappa B (NF-kB) signaling pathway (AID 651749; active = well fitted activation curve with a large enough effect in the signal ratio; the % refers to the signal ratio; also: series mostly up to about 77 µM; % of control where 0% means no effect); details: NF-kB-bla ME-180 cells, beta-lactamase FRET ratio, 16 h; active compounds read high
Summary of the method: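 Screening used 2,000 ME-180 reporter cells per well exposed to pinned compound (23 nL) or DMSO; after 16 hr at 37C, beta-lactamase expression under NF-kB control was assessed through FRET.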

[4] = qHTS assay for environmental chemicals that activate the Aryl hydrocarbon Receptor (AhR) signaling pathway (AID 651777); details: 1A2-DRE human hepatoma cells, luciferase, 24 h; activation: active compounds read high; also: nearly all actives have a fitted effect of over 15% in size; also: potency is read from the fitted curve at half-maximal effect; as to activation: % of control where 0% means no effect
Summary of the method: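 Concentration–response screening used 1,200 1A2-DRE cells per well, 24 hr compound exposure (37 C, 5% CO2), and One-Glo luminescence as the AhR-driven CYP1A2 reporter signal.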

[5] = biological target: Peroxisome proliferator-activated receptor alpha (Homo sapiens) (UniProt Q07869); assay: qHTS assay for small molecule agonists of the peroxisome proliferator-activated receptor alpha (PPARalpha) signaling pathway (AID 651778); details: PathHunter PPARalpha complementation, chemiluminescence, 6 h; max response: active compounds read high; also: potency is read from the fitted curve at half-maximal effect; as to max response: % of control where 0% means no effect
Peroxisome proliferator-activated receptor alpha (Homo sapiens), sequence (Q07869 whole entry, looked up): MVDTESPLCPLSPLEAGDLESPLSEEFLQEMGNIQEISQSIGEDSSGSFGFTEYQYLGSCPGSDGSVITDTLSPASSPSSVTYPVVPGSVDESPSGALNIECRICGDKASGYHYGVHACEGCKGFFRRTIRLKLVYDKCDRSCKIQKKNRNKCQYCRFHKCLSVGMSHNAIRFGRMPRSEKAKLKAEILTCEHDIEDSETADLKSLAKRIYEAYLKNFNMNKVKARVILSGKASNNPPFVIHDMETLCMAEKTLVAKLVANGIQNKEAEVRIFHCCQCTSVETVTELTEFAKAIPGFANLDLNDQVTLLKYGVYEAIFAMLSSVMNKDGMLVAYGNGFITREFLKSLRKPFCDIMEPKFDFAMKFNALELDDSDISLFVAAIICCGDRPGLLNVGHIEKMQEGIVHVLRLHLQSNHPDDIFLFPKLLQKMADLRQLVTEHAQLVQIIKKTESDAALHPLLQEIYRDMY
Summary of the method: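 Cells plated at 2,000/well and held overnight at 37 C, 5% CO2, then compound added by pin tool for 6 hr; after PathHunter detection reagent and 60 min at room temperature, chemiluminescence from enzyme complementation was read.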

[6] = biological target: Nuclear receptor ROR-gamma (Homo sapiens) (UniProt P51449); assay: qHTS assay for small molecule antagonists of the retinoid-related orphan receptor gamma (ROR-gamma) signaling pathway (AID 651802); also: nearly all actives have a fitted effect of over 60% in size; also: potency is read from the fitted curve at half-maximal effect
Nuclear receptor ROR-gamma (Homo sapiens), sequence (P51449 whole entry, looked up): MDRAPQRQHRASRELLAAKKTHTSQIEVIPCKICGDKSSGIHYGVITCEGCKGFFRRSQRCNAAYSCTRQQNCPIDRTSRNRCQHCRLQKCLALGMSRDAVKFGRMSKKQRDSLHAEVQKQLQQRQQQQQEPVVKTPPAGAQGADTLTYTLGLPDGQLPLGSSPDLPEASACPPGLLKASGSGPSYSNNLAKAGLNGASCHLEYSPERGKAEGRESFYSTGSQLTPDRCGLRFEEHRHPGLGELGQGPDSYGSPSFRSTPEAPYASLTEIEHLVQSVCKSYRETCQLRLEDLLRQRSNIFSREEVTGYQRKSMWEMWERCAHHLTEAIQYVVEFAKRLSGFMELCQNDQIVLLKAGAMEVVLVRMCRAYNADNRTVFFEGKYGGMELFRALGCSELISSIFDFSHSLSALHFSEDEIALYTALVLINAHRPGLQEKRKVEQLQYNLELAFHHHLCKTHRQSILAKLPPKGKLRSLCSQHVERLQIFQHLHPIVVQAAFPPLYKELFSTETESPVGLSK
Summary of the method: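 CHO, TET-inducible ROR + RORE-LUC reporter, 1536-well qHTS. Compound pinned, doxycycline added, 16hr 37C/5% CO2. ONE-Glo, 30 min RT, luminescence; signal drop scored as antagonism.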

[7] = biological target: Arylsulfatase A (Homo sapiens) (UniProt P15289); assay: qHTS screen for enhancers of Arylsulfatase A (ASA1): LOPAC Validation Assay (AID 720538)
Arylsulfatase A (Homo sapiens), sequence (P15289 whole entry, looked up): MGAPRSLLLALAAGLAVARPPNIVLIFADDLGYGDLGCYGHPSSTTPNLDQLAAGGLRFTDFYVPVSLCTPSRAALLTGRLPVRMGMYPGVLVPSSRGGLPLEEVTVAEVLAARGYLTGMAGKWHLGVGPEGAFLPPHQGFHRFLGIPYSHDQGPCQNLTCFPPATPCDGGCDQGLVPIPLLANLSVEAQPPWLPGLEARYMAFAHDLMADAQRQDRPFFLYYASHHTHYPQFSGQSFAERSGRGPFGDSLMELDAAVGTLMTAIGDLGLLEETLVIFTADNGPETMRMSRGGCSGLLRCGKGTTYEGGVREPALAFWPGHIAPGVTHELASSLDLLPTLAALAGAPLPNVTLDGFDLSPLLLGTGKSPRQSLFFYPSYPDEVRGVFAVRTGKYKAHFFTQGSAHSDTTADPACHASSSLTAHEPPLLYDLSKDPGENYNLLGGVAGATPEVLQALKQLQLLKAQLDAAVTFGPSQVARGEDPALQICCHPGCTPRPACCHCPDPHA
Summary of the method: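 Enhancer assay in patient-derived MLD fibroblasts carrying ASA-I179S: 48 h compound exposure at 37 C, then 14 h room-temperature pNCS turnover (0.5 mM final) in lysis buffer. Read by fluorescence at 525/598 nm after NaOH stop.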

[8] = qHTS for compounds that reverse cellular toxicity of Amyloid beta (A-beta) peptide in yeast: LOPAC Validation Assay (AID 720559);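 also: plate controls were DMSO for no effect and equimolar ferric chloride plus clioquinol rescue for full effect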
Summary of the method: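 Rescue of A-beta toxicity was scored as yeast growth by 600 nm absorbance after 48 hr at 30 C with compound. Normalization used DMSO (negative) and equimolar ferric chloride plus clioquinol (positive).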

[9] = qHTS for Activators of Parkin Expression: LOPAC Validation Assay (NLuc Reporter) (AID 720572;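 also: 0% = DMSO and 100% = positive control compound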)
Summary of the method: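 Neuronal line stably carrying a FLuc/NLuc coincidence reporter under the Parkin promoter, seeded 24 h, then dosed in 7-point series for 24 h at 37 C. NLuc luminescence read after FLuc; normalized to DMSO and positive control (100%).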

[10] = qHTS assay for small molecule agonists of the antioxidant response element (ARE) signaling pathway measured by Nrf2-dependant transcriptional activity (AID 720636; active = well fitted curve in the direction sought with a large enough effect in the repeat runs; an effect the other way counts as inactive or inconclusive;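 also: HepG2 cells with an ARE-driven luciferase reporter; % of control where 0% means no effect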)
Summary of the method: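 Attachment 6 hr at 37 C, then compound versus DMSO vehicle for 16 hr in ARE-luc HepG2 cells (1% dialyzed FBS); luminescence recorded 30 min after ONE-Glo addition at room temperature.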

[11] = qHTS assay for small molecule antagonists of the retinoid-related orphan receptor gamma (ROR-gamma) signaling pathway - cell viability counter screen (AID 720652; active = well fitted curve in the direction sought with a large enough effect in the repeat runs; an effect the other way counts as inactive or inconclusive;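 also: compound exposure lasted 16 hr before ATP read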; also: potency is read from the fitted curve at half-maximal effect)
Summary of the method: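 Luminescence from CellTiter-Glo after 30 min at room temperature reported cellular ATP as the cytotoxicity measure. Cells were the CHO reporter line with doxycycline-induced ROR-gamma expression, exposed to compound for 16 hr at 37 C.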

[12] = qHTS assay for small molecule agonists of the antioxidant response element (ARE) signaling pathway measured by Nrf2-dependant transcriptional activity - cell viability counter screen (AID 720653; active = well fitted curve in the direction sought with a large enough effect in the repeat runs; an effect the other way counts as inactive or inconclusive; also: % is scaled to controls: 0 for no effect and ±100 for the full control effect); details: ARE-bla HepG2 viability, CellTiter-Glo ATP luminescence, 16 h; max response: active compounds read low
Summary of the method: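 ARE-bla HepG2 cells (2,000/well) rested 5 hrs at 37C/5% CO2, then exposed to compounds in DMSO for 16 hrs. Viability was read in the same wells as intracellular ATP by luminescence, 30 min at room temperature after reagent addition.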

[13] = biological target: T1, Hexokinase-4 (Homo sapiens) + Glucokinase regulatory protein (Homo sapiens) (UniProt P35557+Q14397); assay: qHTS assay for inhibitors of recombinant human GCK-GKRP interaction: Diaphorase-coupled assay (AID 743205)
T1 sequence (P35557 whole entry, looked up): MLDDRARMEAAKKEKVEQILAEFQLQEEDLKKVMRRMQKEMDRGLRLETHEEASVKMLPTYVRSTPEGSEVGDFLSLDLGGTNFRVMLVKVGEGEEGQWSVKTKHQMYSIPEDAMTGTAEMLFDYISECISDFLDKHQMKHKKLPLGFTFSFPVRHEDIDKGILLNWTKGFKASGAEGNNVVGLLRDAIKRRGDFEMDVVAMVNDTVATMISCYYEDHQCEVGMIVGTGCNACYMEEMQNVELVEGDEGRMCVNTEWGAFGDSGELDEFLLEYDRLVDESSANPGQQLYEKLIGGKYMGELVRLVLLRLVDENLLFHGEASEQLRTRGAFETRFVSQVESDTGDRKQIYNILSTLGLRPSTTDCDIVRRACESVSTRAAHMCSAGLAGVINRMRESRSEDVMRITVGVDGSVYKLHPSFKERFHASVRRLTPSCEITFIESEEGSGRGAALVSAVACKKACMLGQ
T1 sequence (Q14397 whole entry, looked up): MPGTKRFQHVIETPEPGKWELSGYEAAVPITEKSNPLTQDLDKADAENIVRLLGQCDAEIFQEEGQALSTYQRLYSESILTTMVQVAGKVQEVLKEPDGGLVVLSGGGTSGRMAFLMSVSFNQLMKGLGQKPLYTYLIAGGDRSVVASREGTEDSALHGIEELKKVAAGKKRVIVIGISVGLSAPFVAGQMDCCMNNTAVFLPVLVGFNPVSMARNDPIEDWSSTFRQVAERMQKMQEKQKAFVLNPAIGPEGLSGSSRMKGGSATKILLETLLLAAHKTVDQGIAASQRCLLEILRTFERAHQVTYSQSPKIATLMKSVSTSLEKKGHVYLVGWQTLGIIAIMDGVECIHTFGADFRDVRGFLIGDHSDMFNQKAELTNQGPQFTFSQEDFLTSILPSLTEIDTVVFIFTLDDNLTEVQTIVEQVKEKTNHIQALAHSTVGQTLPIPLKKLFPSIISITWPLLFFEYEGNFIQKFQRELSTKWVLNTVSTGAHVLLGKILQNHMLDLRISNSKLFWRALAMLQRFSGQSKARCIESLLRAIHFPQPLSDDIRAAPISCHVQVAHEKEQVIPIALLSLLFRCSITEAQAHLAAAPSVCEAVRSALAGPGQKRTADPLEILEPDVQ
Summary of the method: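 A kinetic fluorescence read (Ex 525/Em 590 nm, every minute for 30 minutes) tracked resorufin from a G6PDH-diaphorase coupled GCK reaction. It contained 10 nM GST-GCK, 10 nM FLAG-GKRP, 5 mM glucose, 0.4 mM ATP in Hepes pH 7.6. Normalized to with/without-enzyme DMSO controls.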

[14] = biological target: T1, Hexokinase-4 (Homo sapiens) + Glucokinase regulatory protein (Homo sapiens); assay: qHTS assay for inhibitors of recombinant human GCK-GKRP interaction: ADP-Glo assay (AID 743206);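 also: plate controls were DMSO plus enzyme for no effect and no enzyme for full effect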
Summary of the method: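 GST-GCK and FLAG-GKRP (15 nM each in the dispensed mix, with 2 uM S6P) react with 0.4 mM ATP and 5 mM glucose (final) in Hepes pH 7.6 for 60 min at room temperature. ADP is measured by ADP-Glo luminescence.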

[15] = Cell Proliferation Assay against the TMD8 Cell Line (Caspase readout at 16 hrs) (AID 651712); also: potency is read from the fitted curve at half-maximal effect
Summary of the method: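 TMD8 cells (500/well) in phenol-red-free RPMI with glutamine, 5% FBS, were exposed to compounds for 16 h at 37 °C. Caspase 3/7 activation was read by Caspase-Glo luminescence; percent activity normalised to DMSO (0%) and 9.2 uM bortezomib final (100%).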

[16] = Cell Proliferation Assay against the TMD8 Cell Line (Caspase readout at 8 hrs) (AID 651713); also: potency is read from the fitted curve at half-maximal effect
Summary of the method: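 Seed log-phase TMD8 cells, add compound by pin tool, incubate 8 h at 37C under 5% CO2, equilibrate to room temperature, add Caspase-Glo, wait 15 min, read luminescence; percent activity uses DMSO and 9.2 uM bortezomib controls.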

[17] = qHTS assay to identify small molecules that stimulate interleukin-8 (IL-8) secretion (AID 651758; active = well fitted activation curve with a large enough effect in the signal ratio; the % refers to the signal ratio; also: potency is read from the fitted curve at half-maximal effect; as to activation: 0% is about no effect)
Summary of the method: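 THP-1, 2000 cells/well; cpd 16 h, 37 C; add cryptate + XL665 anti-IL-8 Abs; RT 1-3 h; TR-FRET read.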

[18] = biological target: Tyrosine-protein kinase Yes (Homo sapiens) (UniProt P07947); assay: qHTS for small molecule inhibitors of Yes1 kinase: Primary Screen (AID 686947);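 also: plate controls were DMSO with enzyme for no effect and no-enzyme DMSO wells for full effect; nearly all actives have a fitted effect of over 60% in size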
Tyrosine-protein kinase Yes (Homo sapiens), sequence (P07947 whole entry, looked up): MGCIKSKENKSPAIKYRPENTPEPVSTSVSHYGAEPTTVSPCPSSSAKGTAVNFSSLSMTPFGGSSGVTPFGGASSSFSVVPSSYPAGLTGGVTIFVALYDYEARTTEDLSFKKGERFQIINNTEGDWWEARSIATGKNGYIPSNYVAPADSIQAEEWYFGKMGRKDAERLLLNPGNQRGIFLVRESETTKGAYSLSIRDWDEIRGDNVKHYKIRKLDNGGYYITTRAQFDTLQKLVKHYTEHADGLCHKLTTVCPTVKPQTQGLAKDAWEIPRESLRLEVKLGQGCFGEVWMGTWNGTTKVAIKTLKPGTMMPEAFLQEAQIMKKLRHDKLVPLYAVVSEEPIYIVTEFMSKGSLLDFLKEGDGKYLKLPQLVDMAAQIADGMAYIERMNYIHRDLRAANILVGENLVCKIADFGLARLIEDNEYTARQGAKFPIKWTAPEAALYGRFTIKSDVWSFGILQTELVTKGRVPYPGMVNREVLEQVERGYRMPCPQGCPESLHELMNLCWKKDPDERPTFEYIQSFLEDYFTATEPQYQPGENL
Summary of the method: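 Yes1 (4 nM) preincubated 20 min with compound, then 60 min room-temperature reaction with 0.1 mM ATP and 0.3 mg/mL poly(E4Y) in pH 7.5 Tris, 10 mM MgCl2. ADP measured by ADP-Glo luminescence, normalised to enzyme/no-enzyme controls.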

[19] = qHTS assay for small molecule disruptors of the mitochondrial membrane potential - 1 hr assay (AID 651754; calls by dose curve; also: nearly all actives have a fitted effect of over 35% in size; also: potency is read from the fitted curve at half-maximal effect)
Summary of the method: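 HepG2, 2,000 cells/well, overnight attachment; cpd or DMSO 1 hr, 37C/5% CO2; Mito-MPS dye 30 min, 37C; fluorescence monomer (490/535) and aggregate (540/590).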

[20] = qHTS assay for small molecule disruptors of the mitochondrial membrane potential - 5 hr assay (AID 651755; calls by dose curve; also: nearly all actives have a fitted effect of over 40% in size; also: potency is read from the fitted curve at half-maximal effect)
Summary of the method: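 HepG2 cells, attached overnight at 37C, were exposed to compound or DMSO for 5 hr at 37C, 5% CO2. Mito-MPS dye was then added for 30 min, and fluorescence read at 490/535 nm (monomers) and 540/590 nm (aggregates).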

CNCC(O)c1ccc(O)cc1 (stereo unspecified)
inactive: Potency [1] | activation [2] -2.83% | activation [3] -1.11% | activation [4] -0.394% | max response [5] -4.08% | Potency [6] | Potency [7] | outcome [8] | outcome [9] | Potency [10] | Potency [11] | max response [12] 12.1% | outcome [13] | outcome [14]

CC(O)(CS(=O)(=O)c1ccc(F)cc1)C(=O)Nc1ccc(C#N)c(C(F)(F)F)c1 (stereo unspecified)
inactive: Potency [15] | Potency [16] | outcome [8] | outcome [9] | outcome [13] | outcome [14]

COc1cc2c(c(OC)c1OC)-c1ccc(OC)c(=O)cc1[C@@H](NC(C)=O)CC2
active: Potency [1] 0.075 µM | Potency [17] 53.1 nM and 47.3 nM | Potency [6] 335 nM and 119 nM

COc1ccc(C(=O)c2c(C)n(CCN3CCOCC3)c3ccccc23)cc1
active: Potency [15] 20.9 µM | Potency [16] 26.4 µM

CNC(=O)c1ccc(N2C(=S)N(c3ccc(C#N)c(C(F)(F)F)c3)C(=O)C23CCC3)cc1F
inactive: Potency [16]

CCCC(C)(COC(N)=O)COC(=O)NC(C)C (stereo unspecified)
inactive: Potency [1] | activation [2] 1.85% and -3% | Potency [17] | activation [4] 0.419% and -1.4% | max response [5] -0.746% and -1.22% | Potency [6] | Potency [7] | outcome [8] | outcome [9] | Potency [10] | Potency [11] | max response [12] -3.52% and -3.1% | outcome [13] | outcome [14]

CO[C@@H](C(=O)N1Cc2[nH]nc(NC(=O)c3ccc(N4CCN(C)CC4)cc3)c2C1)c1ccccc1
active: Potency [15] 13.2 µM | Potency [16] 16.6 µM

COc1cc(Nc2c(C#N)cnc3cc(OCCCN4CCN(C)CC4)c(OC)cc23)c(Cl)cc1Cl
active: Potency [16] 20.9 µM

Cc1cc(SCc2sc(-c3ccc(C(F)(F)F)c(F)c3)nc2C)ccc1OCC(=O)O
active: Potency [1] 68.6 µM | Potency [5] 2 µM
inactive: Potency [16] | activation [3] -3.79% | activation [4] 14.6% | Potency [18] | max response [12] -1.47%

CC(=O)Oc1ccccc1C(=O)Nc1ncc([N+](=O)[O-])s1
active: Potency [1] 18.8 µM | Potency [2] 12.6 µM | Potency [19] 7.5 µM | Potency [20] 6.68 µM | Potency [4] 708 nM | Potency [11] 5.96 µM

OCCOc1ccccc1
inactive: Potency [1] | activation [2] -4.8% and -3.64% | Potency [19] | Potency [20] | activation [4] -1.68% and 1.95% and 8.55% | max response [5] -6.3% and -2.04% and 0.179% | Potency [6] | Potency [10] | Potency [11] | max response [12] -0.196% and 2.04% and -9.12%

C[C@]12CCC(=O)C(O)=C1CC[C@@H]1[C@@H]2CC[C@]2(C)C(=O)CC[C@@H]12
inactive: Potency [15] | Potency [16] | Potency [1] | activation [2] -6.6% | activation [3] 2.01% | activation [4] 0.0711% | max response [5] -1.14% | Potency [18] | Potency [7] | outcome [8] | outcome [9] | Potency [10] | max response [12] -0.568% | outcome [13] | outcome [14]

CCCCC/C=C\C/C=C\C/C=C\C/C=C\CCCC(=O)NC1CC1
inactive: Potency [15] | Potency [16] | Potency [18]

COC1(CS(=O)c2ccccc2)CCN(CCc2c[nH]c3ccc(F)cc23)CC1 (stereo unspecified)
inactive: Potency [15] | Potency [16] | Potency [18]

C[C@@H]1[C@@H](CC(C[C@H]2O[C@@H]3O[C@]4(C)CC[C@@H]5[C@H](C)CC[C@@H]([C@H]2C)[C@@]35OO4)C[S+](=O)([O-])c2ccc(COC(=O)N(C)C)cc2)O[C@@H]2O[C@]3(C)CC[C@H]4[C@H](C)CC[C@@H]1[C@@]24OO3 (stereo partly specified)
inactive: Potency [16] | Potency [18]
active: Potency [15] 0.209 µM

O=c1oc2ccccc2c(O)c1C(CC(O)c1ccc(-c2ccc(Br)cc2)cc1)c1ccccc1 (stereo unspecified)
active: Potency [1] 27.3 µM
inactive: activation [3] -6.71% | activation [4] -0.116% | max response [5] -1.05% | Potency [10] | max response [12] -8.71%
